“And” between values parts separate entries of the source, which are not always exact repeats. Equal values may be shown once. Inconclusive results are not listed. Where a call stands in place of a potency, no number is given. Some structures have more than one record in an assay (separate samples or runs), and their calls can disagree. The source made the active and inactive calls. Unless noted, calls come from the whole dose curve.
Assays:
[1] = qHTS assay to identify small molecule agonists of the sonic hedgehog signaling (Shh) pathway (AID 1259368); settings: NIH/3T3 Gli1-Luc reporter, luciferase, 24 h, stronger effect = higher value; series mostly up to 92.4 µM;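 note: NIH/3T3-derived 3T3Gli1-Luc cells carrying a stable Gli1-driven firefly luciferase reporter; nearly all actives have a fitted effect of over 15% in size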
In short: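 A Gli1 transcriptional response element controlled firefly luciferase in 3T3Gli1-Luc cells. Compounds and a positive control were added 4 hr after plating, and cells were incubated a further 24 hr at 37 C before luminescence detection.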

[2] = qHTS assay to identify small molecule antagonists of the sonic hedgehog signaling (Shh) pathway (AID 1259369); settings: NIH/3T3 Gli1-Luc reporter, Shh antagonist, luminescence 24 h; series mostly up to 92.4 µM; note: nearly all actives have a fitted effect of over 45% in size; note: potency is the fitted concentration of half-maximal effect
In short: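 For antagonist detection, the reporter line received test compounds together with conditioned medium, incubated 24hr at 37 C, 5% CO2, then luminescence was recorded following 30min room-temperature luciferase reagent incubation.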

[3] = qHTS assay to identify small molecule agonists of the androgen receptor (AR) signaling pathway in the presence of an antagonist - cell viability counter screen (AID 1259379; active = well fitted curve in the direction sought with a large enough effect in the repeat runs; an effect the other way counts as inactive or inconclusive;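 note: MDA-kb2 human breast cancer cells carrying an MMTV luciferase reporter; nearly all actives have a fitted effect of over 25% in size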); settings: MDA-kb2 viability, CellTiter-Fluor, 16 h; series mostly up to 92.4 µM
In short: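 Seed MDA-kb2 at 3,000 cells/well; incubate 5 hr, 37C, 0% CO2. Add nilutamide to 3.0uM final, then pin compounds at 15 concentrations. Incubate 16 hr. Add CellTiter-Fluor at 15 hr, read fluorescence after 1 hr.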

[4] = qHTS assay to identify small molecule agonists of the estrogen receptor beta (ER-beta) signaling pathway - cell viability counter screen (AID 1259380; active = well fitted curve in the direction sought with a large enough effect in the repeat runs; an effect the other way counts as inactive or inconclusive; note: nearly all actives have a fitted effect of over 30% in size); settings: ER-beta-bla HEK293T viability, CellTiter-Glo luminescence, 16 h; series mostly up to 92.4 µM
In short: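 CellTiter-Glo read, 30 min RT, same wells as bla assay; cells ER-beta-UAS-bla HEK293T; 16 hr compound, 37C; medium 2% charcoal-stripped FBS.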

[5] = qHTS assay to identify small molecule antagonists of the estrogen receptor beta (ER-beta) signaling pathway - cell viability counter screen (AID 1259382; active = well fitted curve in the direction sought with a large enough effect in the repeat runs; an effect the other way counts as inactive or inconclusive;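 note: HEK293T cells carrying ER-beta-UAS-bla reporter stimulated with estradiol; nearly all actives have a fitted effect of over 55% in size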); settings: ER-beta-UAS-bla HEK293T viability, CellTiter-Glo luminescence, 16 h; series mostly up to 92.4 µM
In short: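 In this multiplexed counter screen, cells were seeded at 2,000 per well in medium with 2% charcoal-stripped FBS and incubated 6 hr before compound and 1nM final E2 were added. Sixteen hours later, ATP-based luminescence reported viability.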

[6] = target: Estrogen receptor (Homo sapiens) (UniProt P03372); experiment: qHTS assay to identify small molecule agonists of the estrogen receptor alpha (ER-alpha) signaling pathway in the presence of an antagonist (AID 1259383); settings: VM7Luc4E2 cells, ERE-luciferase, +ICI-182,780, 22 h; series mostly up to 92.4 µM; note: top concentration of the series differs between compounds; nearly all actives have a fitted effect of over 15% in size
Chain of Estrogen receptor (Homo sapiens) (P03372 whole entry, looked up): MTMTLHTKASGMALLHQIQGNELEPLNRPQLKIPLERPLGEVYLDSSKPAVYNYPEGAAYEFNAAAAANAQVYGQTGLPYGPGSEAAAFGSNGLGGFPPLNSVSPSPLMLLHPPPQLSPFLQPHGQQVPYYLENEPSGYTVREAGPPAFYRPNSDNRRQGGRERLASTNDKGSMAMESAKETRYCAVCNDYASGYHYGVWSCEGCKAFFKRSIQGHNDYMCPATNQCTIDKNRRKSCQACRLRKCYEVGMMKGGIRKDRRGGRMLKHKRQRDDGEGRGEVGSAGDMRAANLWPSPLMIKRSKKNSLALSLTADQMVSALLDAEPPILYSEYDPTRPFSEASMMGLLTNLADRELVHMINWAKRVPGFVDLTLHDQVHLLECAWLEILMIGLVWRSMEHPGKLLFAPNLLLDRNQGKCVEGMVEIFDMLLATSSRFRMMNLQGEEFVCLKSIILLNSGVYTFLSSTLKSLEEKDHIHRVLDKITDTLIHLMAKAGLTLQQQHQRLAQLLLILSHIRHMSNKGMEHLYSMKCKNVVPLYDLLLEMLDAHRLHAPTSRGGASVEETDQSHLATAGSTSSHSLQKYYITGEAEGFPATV
In short: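 Stably transfected VM7Luc4E2 reporter cells, kept 5 days in charcoal-stripped serum, received ICI-182,780 at 10.0nM final before compound addition. Following 22hr incubation at 37C and 5% CO2, luciferase signal was read by luminescence.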

[7] = qHTS assay to identify small molecule agonists or antagonists of the thyroid stimulating hormone receptor (TSHR) signaling pathway - wild type cell line counter screen (AID 1259384); settings: HEK293 wild type, cAMP HTRF counter-screen, stronger effect = higher value; series mostly up to 92.4 µM
In short: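 Counter screen in untransfected Hek293: compounds (15-point titration, triplicate) plus phosphodiesterase inhibitor Ro20-1724 added after 18 h plating; 30 min RT. Intracellular cAMP via competitive d2/cryptate immunoassay, 1 h incubation.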

[8] = target: Thyrotropin receptor (Homo sapiens) (UniProt P16473); experiment: qHTS assay to identify small molecule antagonists of the thyroid stimulating hormone receptor (TSHR) signaling pathway (AID 1259385); settings: TSHR-HEK293 cAMP HTRF, TSH-stimulated antagonist mode; series mostly up to 92.4 µM; note: nearly all actives have a fitted effect of over 20% in size
Chain of Thyrotropin receptor (Homo sapiens) (P16473 whole entry, looked up): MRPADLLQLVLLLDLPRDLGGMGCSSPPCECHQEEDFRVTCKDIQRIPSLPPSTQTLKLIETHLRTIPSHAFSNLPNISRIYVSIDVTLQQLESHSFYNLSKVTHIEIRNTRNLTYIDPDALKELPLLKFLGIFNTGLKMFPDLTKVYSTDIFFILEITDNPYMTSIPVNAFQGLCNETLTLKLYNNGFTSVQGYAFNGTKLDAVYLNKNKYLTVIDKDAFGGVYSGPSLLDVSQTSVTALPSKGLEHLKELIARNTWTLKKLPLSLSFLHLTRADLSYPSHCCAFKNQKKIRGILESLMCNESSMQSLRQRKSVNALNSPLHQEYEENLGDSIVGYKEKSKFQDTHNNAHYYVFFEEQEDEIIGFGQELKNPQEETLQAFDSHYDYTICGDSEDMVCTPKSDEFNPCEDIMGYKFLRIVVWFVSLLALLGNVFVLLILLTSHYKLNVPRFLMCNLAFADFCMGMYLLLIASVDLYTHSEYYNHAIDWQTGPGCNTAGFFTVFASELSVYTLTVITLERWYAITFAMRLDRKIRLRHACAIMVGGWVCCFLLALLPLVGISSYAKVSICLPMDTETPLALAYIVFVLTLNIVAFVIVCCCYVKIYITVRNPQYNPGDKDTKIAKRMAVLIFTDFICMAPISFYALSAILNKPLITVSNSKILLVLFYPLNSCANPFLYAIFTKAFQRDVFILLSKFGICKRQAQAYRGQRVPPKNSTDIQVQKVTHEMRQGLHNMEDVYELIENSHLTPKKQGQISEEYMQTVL
In short: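 Antagonist mode: compound-treated TSHR-expressing HEK293 cells were stimulated with 1.5 ng/mL TSH (final) in presence of Ro20-1724 for 30 min at RT. HTRF cAMP detection after 1 h; each compound tested at 15 concentrations, triplicate.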

[9] = qHTS assay to identify small molecule agonists of the estrogen receptor alpha (ER-alpha) signaling pathway in the presence of an antagonist - cell viability counter screen (AID 1259386; active = well fitted curve in the direction sought with a large enough effect in the repeat runs; an effect the other way counts as inactive or inconclusive;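 note: cells exposed to compounds for 22 h at 37 °C before the viability read; nearly all actives have a fitted effect of over 30% in size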); settings: VM7Luc4E2 viability, CellTiter-Fluor fluorescence, 22 h; series mostly up to 92.4 µM
In short: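 Viability counter screen using VM7Luc4E2 (full-length ER-alpha, four ERE-luciferase). The cells were treated with compounds alongside ICI-182,780 10.0nM for 22hr, and live-cell protease fluorescence was quantified with CellTiter-Fluor.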

[10] = target: Progesterone receptor (Homo sapiens) (UniProt P06401); experiment: qHTS assay to identify small molecule agonists of the progesterone receptor (PR) signaling pathway (AID 1346784); settings: PR-UAS-bla HEK293T, beta-lactamase FRET ratio, 16 h; series mostly up to 92.4 µM; note: nearly all actives have a fitted effect of over 30% in size
Chain of Progesterone receptor (Homo sapiens) (P06401 whole entry, looked up): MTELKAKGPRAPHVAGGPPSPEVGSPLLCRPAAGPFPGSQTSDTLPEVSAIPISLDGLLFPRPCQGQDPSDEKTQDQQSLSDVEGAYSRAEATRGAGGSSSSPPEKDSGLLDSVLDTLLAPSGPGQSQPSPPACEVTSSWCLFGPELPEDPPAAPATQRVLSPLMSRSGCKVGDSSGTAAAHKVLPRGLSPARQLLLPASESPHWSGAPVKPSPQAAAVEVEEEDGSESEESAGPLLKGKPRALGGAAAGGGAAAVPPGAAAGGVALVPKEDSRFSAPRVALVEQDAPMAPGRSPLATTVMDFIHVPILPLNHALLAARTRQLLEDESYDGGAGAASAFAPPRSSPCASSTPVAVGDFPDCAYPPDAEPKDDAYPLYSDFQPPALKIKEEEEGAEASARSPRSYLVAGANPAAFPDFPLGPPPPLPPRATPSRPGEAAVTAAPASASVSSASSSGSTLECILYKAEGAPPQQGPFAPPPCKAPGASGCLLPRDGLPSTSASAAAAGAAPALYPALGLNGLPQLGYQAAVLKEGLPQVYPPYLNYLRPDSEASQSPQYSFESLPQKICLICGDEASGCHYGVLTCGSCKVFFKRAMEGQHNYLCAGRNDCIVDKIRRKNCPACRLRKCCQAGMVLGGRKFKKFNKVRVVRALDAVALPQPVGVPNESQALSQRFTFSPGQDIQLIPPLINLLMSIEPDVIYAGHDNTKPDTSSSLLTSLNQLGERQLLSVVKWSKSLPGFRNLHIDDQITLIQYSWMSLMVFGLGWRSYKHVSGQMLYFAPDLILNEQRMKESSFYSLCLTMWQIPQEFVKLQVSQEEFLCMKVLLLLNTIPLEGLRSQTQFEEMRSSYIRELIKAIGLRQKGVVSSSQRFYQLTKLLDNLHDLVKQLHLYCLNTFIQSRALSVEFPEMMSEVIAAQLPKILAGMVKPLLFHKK
In short: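 Compounds were tested for PR agonism in HEK 293T cells bearing a beta-lactamase gene under UAS control. Treatment lasted 16 hr at 37C; signal came from fluorescence of a FRET substrate.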

[11] = qHTS assay to identify small molecule antagonists of the progesterone receptor (PR) signaling pathway - cell viability counter screen (AID 1346798; active = well fitted curve in the direction sought with a large enough effect in the repeat runs; an effect the other way counts as inactive or inconclusive; note: nearly all actives have a fitted effect of over 50% in size); settings: PR-UAS-bla HEK293T viability, CellTiter-Glo luminescence, 16 h; series mostly up to 92.4 µM
In short: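 Following a 4 hr attachment, PR-UAS-bla HEK293T cells in charcoal-stripped FBS medium were exposed to compounds with R5020 for 16 hr; CellTiter-Glo was added and luminescence read after 30 min at room temperature.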

[12] = qHTS assay to identify small molecule agonists of the progesterone receptor (PR) signaling pathway - cell viability counter screen (AID 1346799); settings: PR-UAS-bla HEK293T viability, CellTiter-Glo luminescence, 16 h; series mostly up to 92.4 µM; note: nearly all actives have a fitted effect of over 45% in size
In short: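 Here, 3,000 PR-UAS-bla HEK293T cells per well were treated with compounds for 16 hr after a 6 hr preincubation at 37C and 5% CO2; cell viability is the CellTiter-Glo luminescence signal.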

[13] = qHTS assay to identify small molecule antagonists of the TGF-beta/Smad signaling pathway - cell viability counter screen (AID 1346824; active = well fitted curve in the direction sought with a large enough effect in the repeat runs; an effect the other way counts as inactive or inconclusive; note: nearly all actives have a fitted effect of over 50% in size); settings: SBE-bla HEK293T viability, CellTiter-Glo luminescence; series mostly up to 76.8 µM
In short: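 Cytotoxicity counter-screen run in the same wells as the beta-lactamase Smad reporter read: CellTiter-Glo luminescence after 30 min at room temperature. HEK 293T SBE-bla cells had 5 hr compound exposure at 37 C with TGF-beta1 (0.25 ng/mL stock).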

[14] = qHTS assay to identify small molecule agonists of the TGF-beta/Smad signaling pathway - cell viability counter screen (AID 1346829; active = well fitted curve in the direction sought with a large enough effect in the repeat runs; an effect the other way counts as inactive or inconclusive; note: top concentration of the series differs between compounds; nearly all actives have a fitted effect of over 45% in size); settings: SBE-bla HEK293T viability, CellTiter-Glo luminescence, 5 h; series mostly up to 76.8 µM
In short: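 In parallel with the Smad reporter read, viability of HEK 293T cells stably carrying SBE-bla is quantified by ATP luminescence following 5 hr compound treatment.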

[15] = target: Thyrotropin-releasing hormone receptor (Homo sapiens) (UniProt P34981); experiment: qHTS assay to identify small molecule antagonists of the thyrotropin-releasing hormone receptor (TRHR) signaling pathway (AID 1346877; active = well fitted inhibition curve with a large enough effect in the repeat runs, not every such curve was filed as active); settings: TRHR-HEK293, TRH-induced calcium fluorescence, antagonist mode; series mostly up to 51.3 µM
Chain of Thyrotropin-releasing hormone receptor (Homo sapiens) (P34981 whole entry, looked up): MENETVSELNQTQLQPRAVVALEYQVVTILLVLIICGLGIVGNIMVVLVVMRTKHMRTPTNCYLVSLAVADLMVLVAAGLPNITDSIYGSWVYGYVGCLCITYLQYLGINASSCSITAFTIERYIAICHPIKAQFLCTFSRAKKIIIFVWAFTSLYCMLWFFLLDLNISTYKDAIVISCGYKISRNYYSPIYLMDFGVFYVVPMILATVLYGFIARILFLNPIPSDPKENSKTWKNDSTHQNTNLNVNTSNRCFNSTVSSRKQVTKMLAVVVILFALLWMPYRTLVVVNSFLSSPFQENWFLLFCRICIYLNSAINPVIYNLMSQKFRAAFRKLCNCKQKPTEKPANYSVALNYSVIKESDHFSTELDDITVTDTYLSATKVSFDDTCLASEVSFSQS
In short: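 Following an 18 h incubation at 37 °C and a 2 h calcium dye load, TRHR-HEK293 cells were exposed to compound (5 min, room temperature) and challenged with TRH, 1 nM final.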

[16] = qHTS assay to identify small molecule agonists of the TGF-beta/Smad signaling pathway (AID 1346859; active = well fitted activation curve with a large enough effect in the signal ratio in the repeat runs, not every such curve was filed as active; the % refers to the signal ratio); settings: SBE-bla HEK293T, TGF-beta/Smad beta-lactamase reporter, 5 h; series mostly up to 76.8 µM
In short: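 Each well held 4,000 SBE-bla HEK 293T cells incubated overnight before compound addition; 5 hr later the cleavable FRET substrate went on for 2 hr at room temperature, and fluorescence was read at two emissions.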

[17] = target: Progesterone receptor (Homo sapiens) (UniProt P06401); experiment: qHTS assay to identify small molecule antagonists of the progesterone receptor (PR) signaling pathway (AID 1346795; active = well fitted inhibition curve with a large enough effect in the signal ratio in the repeat runs, not every such curve was filed as active; the % refers to the signal ratio); settings: PR-UAS-bla HEK293T, beta-lactamase FRET ratio, 16 h; series mostly up to 92.4 µM
In short: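 In HEK293T cells bearing the PR-UAS-bla reporter, compound effects on promegestone-driven (1 nM) beta-lactamase expression are assessed after 16 hr using a fluorescent FRET substrate incubated 2 hr at room temperature.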

[18] = target: Estrogen receptor beta (Homo sapiens) (UniProt Q92731); experiment: qHTS assay to identify small molecule agonists of the estrogen receptor beta (ER-beta) signaling pathway (AID 1259377; active = well fitted activation curve with a large enough effect in the signal ratio in the repeat runs, not every such curve was filed as active; the % refers to the signal ratio); settings: ER-beta-UAS-bla HEK293T, beta-lactamase FRET ratio, 16 h; series mostly up to 92.4 µM
Chain of Estrogen receptor beta (Homo sapiens) (Q92731 whole entry, looked up): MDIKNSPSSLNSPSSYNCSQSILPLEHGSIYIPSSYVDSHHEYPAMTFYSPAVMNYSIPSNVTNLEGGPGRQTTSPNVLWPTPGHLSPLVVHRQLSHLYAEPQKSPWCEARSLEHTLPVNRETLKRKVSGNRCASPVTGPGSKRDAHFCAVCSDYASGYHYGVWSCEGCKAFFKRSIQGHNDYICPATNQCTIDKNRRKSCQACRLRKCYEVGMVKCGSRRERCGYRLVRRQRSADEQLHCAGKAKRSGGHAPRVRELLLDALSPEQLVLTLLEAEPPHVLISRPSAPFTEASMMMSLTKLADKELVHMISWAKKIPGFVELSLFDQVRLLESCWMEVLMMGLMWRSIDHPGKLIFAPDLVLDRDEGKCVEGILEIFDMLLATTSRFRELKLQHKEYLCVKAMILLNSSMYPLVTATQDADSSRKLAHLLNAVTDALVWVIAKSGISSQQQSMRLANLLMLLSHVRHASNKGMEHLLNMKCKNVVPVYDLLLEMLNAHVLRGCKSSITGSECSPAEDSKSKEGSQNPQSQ
In short: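 Read-out: beta-lactamase FRET fluorescence. Cell line: ER-beta-UAS-bla HEK293T in 2% charcoal-stripped FBS. Exposure: 16 hr at 37C. Substrate step: 2 h at room temperature.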

[19] = target: Estrogen receptor beta (Homo sapiens) (UniProt Q92731); experiment: qHTS assay to identify small molecule antagonists of the estrogen receptor beta (ER-beta) signaling pathway (AID 1259378; active = well fitted inhibition curve with a large enough effect in the signal ratio in the repeat runs, not every such curve was filed as active; the % refers to the signal ratio); settings: ER-beta-UAS-bla HEK293T, beta-lactamase FRET ratio, 16 h; series mostly up to 92.4 µM
In short: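 Antagonist mode: compounds added to beta-lactamase reporter HEK293T ER-beta-UAS cells stimulated with E2 (1nM final), 16 hr at 37C. LiveBLAzer B/G FRET substrate, 2 hours room temperature, fluorescence read-out.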

Structure (SMILES) | outcome [1] | Potency [2] | Potency [3] | Potency [4] | Potency [5] | Potency [6] | outcome [7] | outcome [8] | Potency [9] | Potency [10] | Potency [11] | Potency [12] | outcome [13] | Potency [14] | outcome [15] | outcome [16] | outcome [17] | outcome [18] | Potency [19]
CC(O)CO (centres undefined) | inactive | inactive | inactive | inactive | inactive | inactive | inactive | inactive | inactive | inactive | inactive | inactive | inactive | inactive | inactive |  |  |  | 
O=C(O)CS | inactive | inactive and 30.9 µM (active) | inactive | inactive | inactive | inactive |  |  | inactive |  | inactive | inactive | inactive | inactive | inactive | inactive |  |  | 
N=C(N)c1ccc(OCCCCCOc2ccc(C(=N)N)cc2)cc1 | inactive | 3.84 µM (active) and 2.33 µM (active) and 18.8 µM (active) | inactive | inactive | inactive | inactive | inactive | inactive | inactive | inactive |  | inactive | inactive | inactive | inactive | inactive | inactive |  | 
CC(O)CN(CCN(CC(C)O)CC(C)O)CC(C)O (centres undefined) | inactive | inactive | inactive | inactive | inactive |  | inactive | inactive | inactive | inactive |  | inactive | inactive |  | inactive | inactive |  | inactive | inactive
